Bioassay records as filed in PubChem.
BAZ2B inh – qHTS Assay for Inhibitors of BAZ2B. Potency, µM (highest dose often 114 µM), for inactives: at the highest dose activity change, negative = inhibition, actives largely listed as inhibitors. AlphaScreen BAZ2B-H3K14Ac peptide displacement. hit rate 4.4% among 360,000. Bromodomain adjacent to zinc finger domain protein 2B (Homo sapiens), Q9UIF8; further: on the % scale 0 is the no-effect control and ±100 the full control effect; nearly all actives have a fitted effect of over 60% in size
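Inhibition is scored as reduced AlphaScreen emission. The BAZ2B/b-H3(5-23)K14Ac complex (50 nM each) in PBS pH 7.4, 0.01% Tween-20 meets compound (up to 110 uM) for 30 min at RT before bead addition.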
G9a inh – qHTS Assay for Inhibitors of Histone Lysine Methyltransferase G9a | Histone-lysine N-methyltransferase EHMT2 (Homo sapiens), Q96KQ7 | AID 504332, 2011 | G9a H3K9 monomethylation, AlphaScreen, 2 h | Potency, µM (titrated, usually from 102 µM), for inactives: at the highest dose activity, negative = inhibition, actives largely listed as inhibitors | hit rate 8.8% among 350,000; further: on the % scale 0 is the no-effect control and ±100 the full control effect; nearly all actives have a fitted effect of over 75% in size
Target sequence (Q96KQ7 913-1193 limits assumed): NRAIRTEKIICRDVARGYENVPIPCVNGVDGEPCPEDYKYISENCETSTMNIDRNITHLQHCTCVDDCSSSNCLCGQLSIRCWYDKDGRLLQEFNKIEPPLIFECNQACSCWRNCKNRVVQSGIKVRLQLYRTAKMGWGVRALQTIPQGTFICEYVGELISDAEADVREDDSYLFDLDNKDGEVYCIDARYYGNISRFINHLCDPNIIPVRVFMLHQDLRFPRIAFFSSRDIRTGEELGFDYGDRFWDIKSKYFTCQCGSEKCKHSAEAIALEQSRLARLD
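Readings reflect AlphaScreen signal from monomethyl-H3K9 antibody detection. HMT at 20 nM; substrate b-H3K9 500 nM; cofactor SAM 20 uM; 2 h RT reaction; compounds tested as titrations in qHTS with 15 min preincubation.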
HP1b binding inh – HTS for Inhibitors of HP1-beta Chromodomain Interactions with Methylated Histone Tails | AlphaScreen HP1-beta / biotin-H3K9me3 peptide binding | Chromobox protein homolog 1 (Homo sapiens), P83916 | AID 540317, 2011 | hit rate 0.56% among 390,000 | Potency, µM (doses to about 114 µM), for the others: at the highest dose activity change, negative = inhibition, hits mostly inhibitors; further: nearly all actives have a fitted effect of over 70% in size
Target sequence (P83916 whole entry, looked up): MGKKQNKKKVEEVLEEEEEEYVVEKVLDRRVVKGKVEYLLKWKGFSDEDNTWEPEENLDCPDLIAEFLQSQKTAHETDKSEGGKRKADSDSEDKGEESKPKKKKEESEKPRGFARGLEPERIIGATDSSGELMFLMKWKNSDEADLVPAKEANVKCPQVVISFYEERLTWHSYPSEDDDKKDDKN
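HP1-beta protein (50 nM final) preincubated 30 min at room temperature with biotinylated H3(1-18)K9me3 peptide (50 nM) in PBS pH 7.4, 0.01% Tween-20, then compound added for 30 min. AlphaScreen streptavidin donor/nickel chelate acceptor beads (10 ug/mL final), 30 min dark, luminescence read.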
JMJD2A Tudor inh – qHTS Assay for Inhibitors of JMJD2A-Tudor Domain. AlphaScreen JMJD2A-Tudor / H3K4me3 peptide binding. Potency, µM (series often up to 114 µM), for the others: top-dose activity change, negative = inhibition, most hits filed as inhibitors. hit rate 4.4% among 390,000. AID 504339, 2011; further: on the % scale 0 is the no-effect control and ±100 the full control effect; nearly all actives have a fitted effect of over 50% in size
Sfp PPTase inh – qHTS Assay for Inhibitors of Bacillus subtilis Sfp phosphopantetheinyl transferase (PPTase) | 4'-phosphopantetheinyl transferase ffp (Bacillus subtilis), Q9F4F7 | Biochemical Sfp PPTase activity, qHTS | hit rate 3.5% among 310,000 | Potency, µM, for inactives: largest response in the series, negative = inhibition, usual class: inhibitors;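 further: the enzyme is Sfp with the accession as filed and its product quenches rhodamine fluorescence; 0% = enzyme reaction without inhibitor and -100% = no enzyme wells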
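Fluorescence-quenching assay with 15 nM Sfp, 5 uM rhodamine-CoA and 12.5 uM BHQ-2-labelled ybbR peptide in pH 7.6 Hepes/MgCl2 buffer. Enzyme was pre-incubated with compound for 15 min at room temperature. Rate was taken from the 30-min fluorescence change (525/598 nm).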
PLK1 PBD inh – qHTS for Inhibitors of PLK1-PDB (polo-like kinase 1 - polo-box domain): Primary Screen. Plk1 PBD binding of FITC phosphopeptide, fluorescence polarization. Potency, µM, without a hit: max response, negative = inhibition, usual class: inhibitors. hit rate 2.8% among 360,000. AID 720504, 2013; further: series mostly up to about 57 µM; on the % scale 0 is the no-effect control and ±100 the full control effect; nearly all actives have a fitted effect of over 65% in size
The depositor's hits bear a star; u = inconclusive; x = not tested or not shown; ! = a repeat was not active; [ ] = another dose, or the depositor's remark. Compounds with a hit are over-represented: about 12% of the library has one in this group of screens. The call rests on the fitted dose curve; in most records, active means well fitted curve in the direction sought with a large enough effect; inconclusive means small, poorly fitted or top-dose-only effect, or another doubt; inactive means no such curve, though single readings can be large; an effect the other way counts as inactive or inconclusive. Potency means the concentration at half of the fitted maximal effect.

SMILES	BAZ2B inh	G9a inh	HP1b binding inh	JMJD2A Tudor inh	Sfp PPTase inh	PLK1 PBD inh
CCCCN(C(C)=O)c1c(CC)nc2ccc(C(=O)NCCc3ccccn3)cn12	x	x	x	x	x	-9.3%
NC(=O)C1CCN(C(=O)c2ccc3c(c2)N(Cc2cccc(Cl)c2)C(=O)c2ccccc2S3(=O)=O)CC1	-1.7%	-16.4%[59 µM]	-15.1%	-6.7%	x	x
c1ccc(C2=Nc3ccccc3NC(c3ccccc3)C2)cc1 (centres undefined)	10.4%	35.5µM*	21.2%	0.0%	-28.0%	-9.6%
CC(C)c1ccc(S(=O)(=O)c2cn(Cc3ccc(F)cc3)c3cc4c(cc3c2=O)OCO4)cc1	7.1%	-9.8%[59 µM]	x	x	6.7%	x
Fc1ccc(Nc2nc(NCc3ccco3)c3ccccc3n2)cc1	u	x	-15.3%	50.1µM*	12.6µM*	-10.9%
COc1ccc(-c2cc(=O)c3ccc(F)cc3[nH]2)cc1	x	9.8%	x	x	8.9%	x
O=Cc1c(OCc2ccccc2)ccc2ccccc12	-11.6%	29.9%[59 µM]	43.4%	61.2%	-8.5%	16.8µM*
CC(=O)Nc1cccc(C(=O)N/N=C/c2cccc(C)n2)c1	46.9%	-30.0%	1.7%	12.6µM*	u	26.7µM*
CC(C)c1cccc2nc3c(c(C(C)(C)C)c12)Cn1c-3cccc1=O	x	x	x	x	0.7%	x
O=C(NCC(c1ccc2c(c1)OCO2)N1CCOCC1)C(=O)Nc1ccccc1 (centres undefined)	10.1%	-3.1%[59 µM]	22.2%[57 µM]	-25.5%	x	x
Fc1ccc(-c2ccnc(=S)[nH]2)cc1	1.6%	-49.0%[12.7 µM]	15.9%	4.9%	20µM*	9.47µM*
CSCC[C@H](NC(=O)N1C[C@H]2C[C@@H](C1)c1cccc(=O)n1C2)C(=O)Nc1ccc(NC(C)=O)cc1	-1.7%	38.3%	4.7%	-13.6%	11.4%	-22.8%
CC1CCN(S(=O)(=O)c2ccc3ncn(CC(=O)Nc4ccccc4C(F)(F)F)c(=O)c3c2)CC1	-5.6%	-24.7%[59 µM]	11.7%	-15.3%	x	x
Cc1cc(C(=O)O)ccc1-n1c(C)cc(C=C2C(=O)c3ccccc3C2=O)c1C	-34.6%	28.2µM*	-15.5%	u	-20.5%	u
O=S(=O)(Nc1nnc(C2CCCCC2)s1)c1ccc(F)cc1	-18.2%	u	-6.2%	-15.8%	9.4%	-25.8%
O=C(CCCSc1nc2ccccc2[nH]1)NC1CCCCC1	-15.2%	14.8%[59 µM]	24.3%	-3.6%	26.2%	-13.1%
ON=C1c2ccccc2-c2ccc(F)cc21	x	x	37.8%	-14.6%	x	-0.6%
COc1ccc(-n2nc3cc(C)c(NC(=O)COc4cccc(C)c4)cc3n2)cc1	6.7%	-5.3%[59 µM]	43.6%	2.0%	x	x
CCOc1ccc(S(=O)(=O)N2CCCC(C(=O)Nc3ccccc3)C2)cc1 (centres undefined)	13.1%	-4.1%	-6.5%	4.2%	21.1%	-11.3%
CCc1ccc(OCc2nnc(SCCN3CCOCC3)n2CC)cc1	x	7.08µM*	u	3.16µM*	-21.0%	0.7%
CC(=O)Nc1nc(-c2ccc(-c3ccccc3)cc2)cs1	x	x	x	x	x	-0.8%
COc1ccc(N2CCN(CCCNC(=O)Cn3c(=O)c4cccn4c4ccccc43)CC2)cc1	u	39.8µM*	u	-34.8%	11.6%	-12.3%
O=C(c1cnccn1)N1CCC2(CCCN(C(c3ccccc3)c3ccccc3)C2)CC1	x	4.1%[12.7 µM]	x	x	0.9%	x
COc1ccc(-c2nnc(SCC(=O)NC3CCCCC3)n2N)cc1	6.9%	44.7µM*	33.8%	-10.5%	x	u
CCc1cccc(C)c1NC(=O)CCCn1c(=O)c2cccn2c2cccnc21	-13.5%	66.0%	1.5%	-5.1%	21.4%	23.8µM*
SMILES	BAZ2B inh	G9a inh	HP1b binding inh	JMJD2A Tudor inh	Sfp PPTase inh	PLK1 PBD inh
O=C(CSc1ccc(-c2ccco2)nn1)Nc1ccc(F)cc1	u	x	17.8%	-13.2%	28.2µM*	-19.9%
CC(=O)c1cc(-c2ccccc2)n(CCC(=O)NC2CCCCCCC2)c1C	50.1µM*	0.9%[59 µM]	-28.5%	-30.4%	-15.1%	-8.0%
COc1ccccc1NC(=O)Cn1c(=O)n(Cc2ccccc2)c(=O)c2sc3ccccc3c21	8.8%	3.9%[59 µM]	36.4%	-4.4%	x	x
CCOc1ccc(NC(=O)CC2C(=O)N(CC)C(=S)N2CCNC(C)=O)cc1 (centres undefined)	3.6%	-5.8%	13.3%	-6.6%	1.9%	-3.8%
O=C(NCc1ccccc1Cl)C1CCCN(c2ncnc3onc(-c4ccc(F)cc4)c23)C1 (centres undefined)	8.5%[57.1 µM]	-7.3%[59 µM]	13.8%	-24.3%	x	x
COc1cccc(-c2nc(-c3ccccn3)no2)c1OC	2.3%	6.6%[12.7 µM]	u	-25.2%[11.4 µM]	9.8%	7.52µM*
Cc1cccc(C#Cc2ccccc2)n1	-8.2%	20µM*!	54.6%	u	50.1µM*!	-19.6%
Cc1c(S(=O)(=O)N2CCN(c3ccccc3)CC2)c(=O)n(C)c(=O)n1C	-19.2%	u	16.3%	-7.2%	11.6%	-13.5%
Cc1[nH]c2ccccc2c1Cc1nnc(SCc2ccccc2)o1	u	70.8µM*	-3.1%	u	-5.4%	4.2%
Cc1nc(-c2ccc(S(=O)(=O)N3CCCN(CCc4ccccc4)CC3)s2)cs1	56.2µM*	50.1µM*	-8.3%	u	-9.9%	3.1%
O=C(NCc1cccc2ccccc12)[C@H]1C[C@@H]1[C@H](NP(=O)(c1ccccc1)c1ccccc1)c1ccccc1	x	x	x	x	20.7%	x
COc1ccc(OC)c(S(=O)(=O)Nc2ccc(-c3ccc4nncn4n3)cc2)c1	-0.1%	12.6µM*	u	-1.4%	x	26.7µM*
C/C(=N\N1C(=O)CSC1=S)c1ccc(Br)cc1	u	39.8µM*	-23.5%	-30.8%	u	5.32µM*
Cc1ccc(NC(=O)c2cnn(-c3ccccc3)c2NC(=O)c2ccco2)cc1	5.4%	15.4%	-10.4%	-32.2%[11.4 µM]	18.3%	3.36µM*
Cc1ccc(/C=C2/SC(=S)N(C3CCCCC3)C2=O)o1	u	39.8µM*	-13.6%[57 µM]	-31.7%	-27.2%	u
Cc1ccc(NS(=O)(=O)c2ccc(OCC(=O)NCC3CCCO3)cc2)cc1 (centres undefined)	5.1%	6.0%	-4.8%	50.1µM*	1.8%	29.9µM*
